ALDH1A1 block = inhibitors of human aldehyde dehydrogenase 1A1 | P00352 | Purified ALDH1A1, NADH fluorescence, propionaldehyde substrate | Potency, µM (series often up to 75.3 µM), most hits filed as inhibitors | 220,000 tested, 7.3% active
PNC inhibitor = blocks assembly of the perinucleolar compartment | 140,000 tested, 3.1% active | activity change (PNC), negative = inhibition, % at 10 µM | PC3M PTB-GFP, PNC prevalence imaging, 16 h; stronger effect = lower value;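 active means readout at or below -70, meaning at least 70% loss of cells showing the perinucleolar compartment, a nuclear body marking cancer cells; inconclusive means readout between -30 and a set limit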
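Compounds are pinned in duplicate onto adhered PC3M cells stably expressing GFP-tagged PTB and incubated 16 h at 37 C. Cells are then fixed, nuclei stained with Hoechst, and PNC-positive cells counted.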
JMJD2E inh = inhibitors of human JMJD2E histone demethylase. B2RXH2. JMJD2E catalytic domain, FDH-coupled NADH fluorescence (FDH is formaldehyde dehydrogenase). Potency, µM (series often up to 57.1 µM), hits mostly inhibitors. 230,000 tested, 1.6% active. AID 2147; further: nearly all actives have a fitted effect of over 50% in size
Target sequence (B2RXH2 1-337 limits assumed): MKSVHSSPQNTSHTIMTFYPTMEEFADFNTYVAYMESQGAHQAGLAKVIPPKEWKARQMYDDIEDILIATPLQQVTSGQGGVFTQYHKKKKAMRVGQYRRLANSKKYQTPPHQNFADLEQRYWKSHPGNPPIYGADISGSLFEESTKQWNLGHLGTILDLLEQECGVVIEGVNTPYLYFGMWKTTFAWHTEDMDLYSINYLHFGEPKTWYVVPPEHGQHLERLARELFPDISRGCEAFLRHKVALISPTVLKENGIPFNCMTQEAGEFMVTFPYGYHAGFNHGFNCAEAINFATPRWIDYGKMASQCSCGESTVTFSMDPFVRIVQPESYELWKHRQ
HPGD inh = blocks human HPGD enzyme activity; purified HPGD, NADH fluorescence kinetic, PGE2 substrate; 150,000 tested, 4.3% active; Potency, µM, actives largely listed as inhibitors
Target sequence (P15428 whole entry, looked up): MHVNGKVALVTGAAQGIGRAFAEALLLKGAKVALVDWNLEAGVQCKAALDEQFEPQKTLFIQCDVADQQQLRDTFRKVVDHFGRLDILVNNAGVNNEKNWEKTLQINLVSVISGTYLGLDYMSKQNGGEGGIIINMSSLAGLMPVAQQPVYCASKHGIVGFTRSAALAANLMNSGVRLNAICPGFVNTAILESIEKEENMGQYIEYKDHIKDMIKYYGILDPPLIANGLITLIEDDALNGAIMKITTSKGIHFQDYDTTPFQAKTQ
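20 nM HPGD preincubated 15 min at room temperature with compound in 50 mM Tris-HCl pH 8, 0.01% Tween 20. Started with 1 mM NAD+ and 30 uM prostaglandin E2; NADH fluorescence (360/450 nm) read 5 times over 30-s intervals, last minus first.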
Numbers stand for hits; - = inactive; ? = inconclusive; . = no result given; ! = not active in a repeat; [ ] = dose if it differs, or a comment. Most compounds without a hit are left out; they make up all but 11% or so of the library. Unless noted, the call rests on the fitted dose curve; in most records, active means well fitted inhibition curve with a large enough effect (not every such curve was filed as active); inconclusive means small, poorly fitted or top-dose-only effect, or another doubt; inactive means no such curve, though single readings can be large or run the other way.

SMILES | ALDH1A1 block | PNC inhibitor | JMJD2E inh | HPGD inh
CCN(CC)S(=O)(=O)c1cc(NC(=O)COC(=O)Cn2cnc3ccccc32)ccc1C | 20µM | - | - | -
COc1ccc(CC(=O)O)cc1O | - | . | - | .
c1cc(Nc2ncnc3sccc23)cc(-c2nnc3n2CCCCC3)c1 | - | - | - | 22µM
Cc1ccc(/C=N/NC(=O)NC2CCCCC2)o1 | 3.5µM | . | - | .
Cc1[nH]n(C(N)=S)c(=O)c1N=Nc1ccc(S(=O)(=O)N2CCCC2)cc1 | 32µM | - | - | -
O=[N+]([O-])c1cc2cccnc2c2ncccc12 | - | . | - | .
CCC1=C2CC[C@H]3C(=O)N(C)C(=O)[C@H]3[C@H]2[C@@]2(C)C(=NCc3ccccc3)OC(=O)N2C1=O | - | . | - | -
COc1ccc(N)cc1-n1c(C)ccc1C | 14.1µM | . | ? | .
Oc1ccc(Br)cc1/C=N/n1cnc2ccccc21 | - | - | - | 14.1µM
COC(=O)C1=C(C(=O)OC)[C@@H]2N(Cc3ccccc3)c3ccccc3[C@@]23C[C@@H](C(=O)OC)N(S(=O)(=O)c2ccc4c(c2)OCCN4C)C3=N1 | -[13.5 µM] | . | -[11.4 µM] | -
O=C(NCc1cccs1)C(=O)c1cn(CC(=O)N2CCCC2)c2ccccc12 | ? | . | - | .
CC(=O)Nc1ccc(NC(=O)c2ccccc2S(=O)(=O)c2ccc([N+](=O)[O-])cc2)cc1 | - | . | - | .
CN(C)/C=C(\C#N)C(N)=C(C#N)C#N | - | . | - | .
CC(=O)N(C)c1ccc(NC(=O)c2ccccc2C(=O)O)cc1 | ? | -117 | - | -
CCCC(c1nnnn1CC(=O)OCC)N(Cc1cc2c(C)cc(C)cc2[nH]c1=O)C1CCCC1 (centres undefined) | 8.91µM | - | ? | -
CCOc1ccc(-c2nc(-c3cccnc3)no2)cc1 | - | -100 | - | -
COc1cccc2cc(C(=O)C3=C(O)C(=O)N(Cc4ccco4)C3c3cccnc3)oc12 (centres undefined) | 5.6µM | - | - | -
Cc1cc(C)nc(SCC(=O)N/N=C/c2cc(C)n(-c3ccccc3C)c2C)n1 | 10µM | - | - | -
O=C(Nc1nc(COc2ccccc2)cs1)c1ccccc1F | - | - | - | -
Cc1cc2cc(CN(Cc3ccc4c(c3)OCO4)Cc3nnnn3C3CCCC3)c(=O)[nH]c2cc1C | 22µM | - | - | -
C=CCn1c(Cc2nc3ccc(Cl)cc3[nH]2)n[nH]c1=S | 10µM | ? | - | ?
CC1(C)CC(=O)c2sc(NC(=O)CN3CCOCC3)nc2C1 | 20µM | - | - | -
COc1ccc(C)cc1NC(=O)NNC(=O)C1CCC(C(C)(C)C)CC1 (centres undefined) | - | . | - | .
COc1cccc(-c2nccc(NCc3cnc(C)cn3)n2)c1 | - | . | . | .
O=C(NNC(=S)NC1CCCCC1)c1cccs1 | - | - | - | -
SMILES | ALDH1A1 block | PNC inhibitor | JMJD2E inh | HPGD inh
O=C(O)CCC(=O)c1ccc(Cl)cc1 | -[13.5 µM] | . | . | -
CN1C(=O)/C(=N\OC(=O)c2cccc3ccccc23)c2ccccc21 | 14µM | - | - | ?
Cc1cccc(CSc2nnnn2-c2ccccc2)c1 | ? | ? | - | -
COc1ccc(CNC(=O)CSc2nc3[nH]ncc3c(=O)n2-c2ccccc2Br)cc1 | 16µM | . | - | .
O=C1/C(=C/c2ccc(N3CCCC3)cc2)NC(=S)N1C1CC1 | 15.8µM | - | - | -
CCCCNc1ccc(C(=O)O)cc1 | . | . | - | .
c1ccc(N2CCN(CCc3nnc4n3CCCCC4)CC2)cc1 | - | - | - | -
C[N@@+]1(CC[N@@+]2(C)CCC[C@H]2c2cccnc2)CCC[C@@H]1c1cccnc1 | -[13.5 µM] | . | . | -
COc1ccc(Cl)cc1Nc1cc(C)nc2nc(C)nn12 | - | - | - | 3.5µM
O=C(O)CCNCC(=O)O | -[13.5 µM] | . | . | -
O=C(COc1ccc(-c2nnc(N3CCCCC3)c3ccccc23)cc1)N1CCCCC1 | - | ? | - | ?
N#Cc1c(-c2ccc(Cl)cc2)nc2n(c1=O)CCCS2 | ? | ? | - | -
CC(Sc1ccc2c(c1)OCCO2)C(=O)Nc1ccc2c(c1)OCO2 (centres undefined) | 10µM | - | - | -
CC(=O)c1sccc1NC(=O)CC(C)(C)CC(=O)O | . | . | - | .
Cc1c(Cl)cccc1NC(=S)N1CCN(S(=O)(=O)c2cccs2)CC1 | ? | . | - | .
CCOC(=O)CSc1nc(N)c2c3c(sc2n1)CCCC3 | - | - | - | -
O=C(Nc1ccccc1Cl)C(Cl)C(=O)c1ccccc1 (centres undefined) | 1.8µM | . | - | .
Cc1nc(C/C(=N\Nc2ccccc2)c2ccc(O)cc2O)cs1 | 3.2µM | . | 14µM | .
CCOc1cc(/C=C2/C(=O)N(c3ccccc3)N=C2C)ccc1OC(=O)c1ccco1 | ? | - | ? | 8.91µM
Cc1ccc(C(=O)NCC(=O)NCC(=O)OCC(=O)c2cccs2)cc1 | - | - | - | -
O=C(c1ccccc1)c1ccc2n1CC[C@H]2C(=O)O | - | . | - | -
CCC/C(=N/NC(=O)c1cccc(Cl)c1)c1ccccc1 | ? | - | - | -
CCN(CC)C(=O)c1sc(N)c(C#N)c1C | ? | -95 | - | -
CCOc1nc(-c2ccc(C)cc2)ccc1-c1noc(-c2cccnc2)n1 | ? | - | 4.5µM | ?
CCOC(=O)CSc1nnc(CSc2nc3sc4c(c3c(=O)[nH]2)CCCC4)n1-c1ccccc1 | - | - | - | 14µM
SMILES | ALDH1A1 block | PNC inhibitor | JMJD2E inh | HPGD inh
Cc1ccc(C(=O)CCNc2ccc(Br)cc2)o1 | 11µM | - | - | -
Cc1ccc(N)c2c1OCCC2=O | - | -118 | - | -
Cc1cc(C)cc([N+](=O)[O-])c1 | - | . | . | -
O=C(COc1ccc2oc(-c3ccccc3)cc(=O)c2c1)Nc1ccccc1 | - | -112 | - | -
CCC(C)c1ccc(Nc2ncccc2C#N)cc1 (centres undefined) | ? | - | - | 18µM
COc1ccc2c(Cl)c(-c3nnc4n3CCCCC4)sc2c1 | ? | - | - | 1µM
CCOC(=O)c1c(C)cc(O)cc1O | - | . | - | -
O=C(Cc1ccccc1)N1CCN(C(=O)c2ccco2)CC1 | 20µM | - | - | -
O=C(/C=C/c1ccc(-c2ccccc2)o1)c1ccccc1 | - | - | - | 3.55µM
O=C(Nc1ccc(Oc2ccccc2)cc1)C1CCCO1 (centres undefined) | - | - | - | 11µM
Cc1cccc(N=C2NC(=O)/C(=C/C=C/c3ccco3)S2)c1C | 2.8µM | - | - | 7.9µM
COc1ccccc1Cn1c(SCC(N)=O)nc2c(oc3ccccc32)c1=O | 1.3µM | . | - | .
O=C(CSc1nnc(CNc2ccccc2)o1)N1CCN(C(=O)c2ccco2)CC1 | - | ? | - | -
COCCNC(=S)N1CCc2cc(OC)c(OC)cc2C1c1cccs1 (centres undefined) | - | . | - | .
CN(c1ccccc1)S(=O)(=O)c1cccc(NC(=O)c2cc(=O)c3ccccc3o2)c1 | ? | . | - | .
CCN(CC)C(=O)c1sc(NC(=O)c2ccc(OC)c([N+](=O)[O-])c2)c(C#N)c1C | - | - | - | 17.8µM
Cc1[nH]c2ccccc2c1/C=N/NC(=O)CCC(=O)NCc1ccccc1 | - | . | - | .
COc1ccccc1N1CCN(Cc2cc(Br)c(O)c3ncccc23)CC1 | ? | - | 25µM | -
O=C(NCCc1ccccc1)C1CCC(CNS(=O)(=O)c2cccs2)CC1 (centres undefined) | 3.98µM | . | - | .
